# Source: PubChem BioAssay (NCATS)
# Inconclusive results are not listed. Entries that show only a call come without a potency. Active and inactive are the calls of the source. Calls come from the whole dose curve; as a rule, active = well fitted curve in the direction sought with a large enough effect; inconclusive = small, poorly fitted or top-dose-only effect, or another doubt; inactive = no such curve, though single readings can be large; an effect the other way counts as inactive or inconclusive.
# What was measured:
# [1] = qHTS assay to identify small molecule inhibitors of chordoma cells - UCH-1 (AID 1259355); note: nearly all actives have a fitted effect of over 55% in size
# Outline: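 800 cells/well, overnight attach; compounds pinned at 15 concs, then auranofin/camptothecin/doxorubicin/rubitecan/topotecan combo added; 48hr 37 C, 5% CO2; CellTiter-Glo, 30min RT, luminescence.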
# [2] = qHTS assay to identify small molecule inhibitors of chordoma cells - UCH-2 (AID 1259356); note: series mostly up to about 46 µM
# [3] = P-glycoprotein substrates identified in KB-8-5-11 adenocarcinoma cell line, qHTS therapeutic library screen (AID 1346987); details: outcome: dose series up to 44.5 µM unless noted; note: nearly all actives have a fitted effect of over 65% in size; note: potency is the fitted concentration of half-maximal effect
# Outline: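 Compounds are pinned in dose-response onto KB-8-5-11 cells (500 cells/well, colchicine-free medium) and left 72 h at 37 degree C. CellTiter-Glo luminescence then yields AC50 values.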
SMILES,Potency [1],Potency [2],Potency [3]
O=C(O)[C@H]1CN(C/C=C/P(=O)(O)O)CCN1,inactive,inactive,inactive
O=C(O)c1ccc(OCCn2ccnc2)cc1,inactive,inactive,inactive
CN(C)CCC=C1c2ccccc2C(C)(C)c2ccccc21,inactive,inactive,
O=C(O)CCCC/C=C(\c1ccccc1)c1cccnc1,inactive,inactive,inactive
CC/C=C\C/C=C\C/C=C\C/C=C\C/C=C\C/C=C\CCC(=O)O,inactive,inactive,inactive
COc1ccc2c(c1)N(C[C@H](C)CN(C)C)c1ccccc1S2,inactive,inactive,
C=CCOc1ccc(CC(=O)O)cc1Cl,inactive,inactive,inactive
CO[C@H]1C=CO[C@@]2(C)Oc3c(C)c(O)c4c(O)c(cc(O)c4c3C2=O)NC(=O)/C(C)=C\C=C/[C@H](C)[C@H](O)[C@@H](C)[C@@H](O)[C@@H](C)[C@H](OC(C)=O)[C@@H]1C,inactive,inactive,inactive
CC(C)[C@H](N)C(=O)OCC(CO)OCn1cnc2c(=O)[nH]c(N)nc21 (stereo not given in full),inactive,inactive,inactive
CC1=C(/C=C/C(C)=C/C=C/C(C)=C/C=C/C=C(C)/C=C/C=C(C)/C=C/C2=C(C)C[C@@H](O)CC2(C)C)C(C)(C)C[C@H](O)C1,inactive,inactive,
O=P(O)(O)CP(=O)(O)O,inactive,inactive,inactive
C=C1[C@@H]2CC[C@@H](C2)C1(C)C,inactive,inactive,inactive
CCN(CC)C(=S)S,inactive,inactive,inactive
C[Si](C)(C)O[Si](C)(C)C,inactive,inactive,inactive
CC(=O)O[C@@H]1CC2CCC1(C)C2(C)C (stereo not given in full),inactive,inactive,
Cc1ncc(C[n+]2csc(CCOP(=O)(O)O)c2C)c(N)n1,inactive,inactive,inactive
CC1CCCC(C)N1NC(=O)c1ccc(Cl)c(S(N)(=O)=O)c1 (stereo not given),inactive,inactive,inactive
S=C1SCN(Cc2ccccc2)CN1Cc1ccccc1,inactive,inactive,
Cn1nnnc1SCC1=C(C(=O)O)N2C(=O)[C@@H](NC(=O)[C@H](O)c3ccccc3)[C@H]2SC1,inactive,inactive,inactive

SMILES,Potency [1],Potency [2],Potency [3]
CC(C)CN(C[C@@H](OP(=O)(O)O)[C@H](Cc1ccccc1)NC(=O)O[C@H]1CCOC1)S(=O)(=O)c1ccc(N)cc1,inactive,inactive,inactive
Cc1c(Cl)cccc1Nc1ncccc1C(=O)O,inactive,inactive,
OCCN1CCN(CC/C=C2/c3ccccc3Sc3ccc(Cl)cc32)CC1,inactive,inactive,
CCOC(=O)Cc1ccc(-c2ccccc2)cc1,inactive,inactive,inactive
NCCO/C=C/[C@H](N)C(=O)O,inactive,inactive,inactive
CC(=O)[C@H]1CC[C@H]2[C@@H]3C=CC4=CC(=O)CC[C@@]4(C)[C@H]3CC[C@]12C,inactive,inactive,
NC(=O)C1c2ccccc2CCc2ccccc21,inactive,inactive,inactive
NC(=O)[C@@H]1CCCN1C(=O)[C@H](Cc1cnc[nH]1)NC(=O)[C@@H]1CCC(=O)N1,inactive,inactive,
C[C@@H]1C/C=C/C=C/C=C/C=C/[C@H](O[C@@H]2O[C@H](C)[C@@H](O)[C@H](N)[C@@H]2O)C[C@@H]2O[C@](O)(C[C@@H](O)C[C@H]3O[C@@H]3/C=C/C(=O)O1)C[C@H](O)[C@H]2C(=O)O,inactive,inactive,inactive
c1ccc2ccccc2c1,inactive,inactive,inactive
CCC(O)c1ccccc1 (stereo not given),inactive,inactive,inactive
CC(=O)Nc1ccc(OC(=O)c2ccccc2O)cc1,inactive,inactive,inactive
O=C1c2c(O)cccc2[C@H]([C@@H]2O[C@H](CO)[C@@H](O)[C@H](O)[C@H]2O)c2cc(CO)cc(O)c21,inactive,inactive,inactive
Cc1cccc(Nc2ncccc2C(=O)O)c1C,inactive,inactive,inactive
Cc1ccc(S(=O)(=O)NC(=O)N[C@@H](C)Cc2ccccc2)cc1,inactive,inactive,inactive
C[C@H]1[C@@H](OC(=O)CCC(=O)O)O[C@@H]2OC3(C)CC[C@H]4[C@H](C)CC[C@@H]1[C@@]24OO3,inactive,inactive,4.61 µM (active)
NC(=O)[C@H]1O[C@@H](O)[C@H](O)[C@@H](O)[C@@H]1O,inactive,inactive,inactive
C/C=C/C=C/C(=O)O,inactive,inactive,inactive
CN(C)C(=O)CCSC(SCCC(=O)O)c1cccc(/C=C/c2ccc3ccc(Cl)cc3n2)c1 (stereo not given),inactive,inactive,inactive
